# Screens as filed in PubChem.
# RORgamma inh – qHTS for inhibitors of ROR gamma transcriptional activity; Drosophila S2 Gal4-RORgamma UAS-luciferase reporter, 20 h; Potency, µM (series often up to 53.6 µM), without a hit: at the top dose activity change, negative = inhibition, actives largely listed as inhibitors; hit rate 5.4% among 310,000; note: nearly all actives have a fitted effect of over 60% in size
#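 Drosophila S2 cells stably expressing Gal4-DBD/mouse RORγ fusion under metallothionein promoter plus UAS-luciferase; compound 1 h, then 700 uM CuSO4 induction for 20 h at ambient temperature; inhibition read as reduced luminescence.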
# NPSR antagonist – qHTS Assay for Antagonists of the Neuropeptide S Receptor: cAMP Signal Transduction; AID 1461, 2008; hit rate 1% among 220,000; CHO-NPSR cells, cAMP TR-FRET, antagonist mode; Potency, µM (doses to about 38.3 µM), for the others: at the top dose activity change, negative = inhibition, usual class: inhibitors; Q6W5P4; note: nearly all actives have a fitted effect of over 50% in size
# B2AR arrestin – qHTS assay of beta-arrestin-biased ligands of beta2-adrenergic receptor; Beta-2 adrenergic receptor (Homo sapiens), P07550; beta-arrestin recruitment to beta2AR, cell-based reporter; Potency, µM (titrated, usually from 46.1 µM), for inactives: at the highest dose activation, actives largely listed as activators; hit rate 0.02% among 330,000; AID 492947, 2010;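 note: 0% = DMSO controls and full agonism = EC100 isoproterenol or metaproterenol; nearly all actives have a fitted effect of over 65% in size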
# Gal4-VP16 FLuc – VP16 counterscreen qHTS for inhibitors of ROR gamma transcriptional activity | Drosophila S2 Gal4-VP16 UAS-luciferase, luminescence, 20 h | Potency, µM (highest dose often 53.6 µM), for inactives: top-dose activity, negative = inhibition, most hits filed as inhibitors | hit rate 3.5% among 310,000 | AID 2546, 2010;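 note: Gal4-VP16 expression switched on by copper sulfate through the metallothionein promoter; nearly all actives have a fitted effect of over 50% in size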
# An asterisk follows results filed as active; ? = inconclusive; · = no result given; [ ] = remark or other dose. Sampled rows, rich in hits. Any-hit rate of the full collection: about 5.7%. Calls come from the whole dose curve; as a rule, active = well fitted curve in the direction sought with a large enough effect; inconclusive = small, poorly fitted or top-dose-only effect, or another doubt; inactive = no such curve, though single readings can be large; an effect the other way counts as inactive or inconclusive. Unless noted, % is set by controls: 0 for no effect and ±100 for the full control effect; potency is the fitted concentration of half-maximal effect.
SMILES,RORgamma inh,NPSR antagonist,B2AR arrestin,Gal4-VP16 FLuc
Cc1ccc(CCCNC(=O)C2CCC(=O)N(Cc3cccc(F)c3)C2)cc1 (stereo not given),33%,·,0%,0%
Nc1nnc(CC(=O)N/N=C\c2cc([N+](=O)[O-])ccc2O)s1,-13%,-3%[46.1 µM],-1%,-18%
Cc1cc(SCn2nnc3ccccc3c2=O)nc2ccccc12,17%[10 µM],-19%,-1%,-4%
O=C(c1ccccc1)N1N=C(c2ccccc2)CC1(O)C(F)(F)F (stereo not given),-24%,·,-1%,-18%
S=c1[nH]nc(COc2ccccc2)n1/N=C/c1ccccc1Br,8.9µM*,·,0%,?
CN(NS(=O)(=O)c1ccc(Cl)cc1)c1ncc(C(F)(F)F)cc1Cl,2.2µM*,-20%,0%,3.2µM*
CCOC(=O)CNC(=O)c1sc(NC(=O)c2ccccc2F)nc1C,?,-13%[46.1 µM],-2%,2.5µM*
Cn1c(=O)n(C)c2cc([N+](=O)[O-])c(N3CCN(S(C)(=O)=O)CC3)cc21,-2%,2%,0%,-14%
Cc1ccc(C(=O)NC(=S)NNC(=O)COc2ccc([N+](=O)[O-])cc2)cc1,11µM*,·,0%,11µM*
Cc1ccc(C)c(/C=N/n2cc(-c3ccccc3)[nH]c2=S)c1,0.28µM*,-55%,1%,?
Cn1ncc([N+](=O)[O-])c1C(=O)Nc1nc2ccccc2n1CCN1CCCCC1,3.5µM*,-10%[46.1 µM],4%,?
CC(C)C[C@@H](CC(=O)N[C@@H](CCCN)CC(=O)N[C@@H]1CCNC[C@H]1C(=O)N[C@H](CC(=O)N[C@@H](CCC(=O)O)CC(=O)O)Cc1ccccc1)NC(=O)[C@@H]1CNCC[C@H]1N,6%,·,·,7%
Cc1cccc(C)c1NC(=S)NC(C)CCc1ccccc1 (stereo not given),2.2µM*,-13%[46.1 µM],5%,4.5µM*
O=C(NCCNCc1ccccn1)c1ccco1,9%,8%,0%,-5%
CCCCCCCCCCC(C)=O,8%,·,·,2%
O=C(CCC(=O)c1cccs1)NCc1ccccc1Cl,·,·,-1%,·
Cc1noc(C)c1-c1ccc2ncnc(NCc3cc(F)cc(F)c3)c2c1,-24%,·,·,-23%
CCNc1ncc2nc(-c3ccc(F)cc3)c(=O)n(C[C@H]3CCCO3)c2n1,1%,·,·,7%
CCCCn1c(SCC(=O)NCc2ccccc2)nc2ccc(N3CCOCC3)cc2c1=O,?,-21%[46.1 µM],0%,?
COc1cccc(Oc2ccc(C(F)(F)F)cc2NC(=O)CCc2nc3ccccc3c(=O)[nH]2)c1,28%,·,1%,30%
O=C(NC(=S)Nc1cccc([N+](=O)[O-])c1)C1CCCCC1,10µM*,·,-1%,?
Cn1c(SC(C(=O)Nc2ccc(F)cc2)c2ccccc2)nc2ccccc21 (stereo not given),11µM*,-38%,0%,?
O=[N+]([O-])c1ccccc1/C=C/C=N/Nc1nc(N2CCCCC2)nc(N2CCCCC2)n1,11µM*,-32%,0%,-8%
Oc1oc(-c2ccccc2)nc1C=Nc1ccccc1,-15%,-19%[46.1 µM],1%,?
COc1ccc(C(C)NC(=O)Cc2cccs2)cc1OC (stereo not given),-13%,·,0%,-3%
SMILES,RORgamma inh,NPSR antagonist,B2AR arrestin,Gal4-VP16 FLuc
COc1ccc(C(=O)NC(=S)Nc2ccc(CN3CCOCC3)cc2)cc1OC,?,-4%,-1%,-6%
O=C(Nc1ccc2c(c1)nc1n2CCSC1)c1ccco1,2.2µM*,8%[46.1 µM],0%,3.2µM*
Cc1ccc(/C=N/n2c(-c3ccccc3)n[nH]c2=S)cc1,?,·,8%,2.8µM*
COc1cc(OC)cc(C(=O)OCC(=O)c2cc(C)n(CC3CCCO3)c2C)c1 (stereo not given),·,·,0%,·
CN1CCN(c2ncc3nc(-c4ccc(Cl)cc4)c(=O)n(CCC#N)c3n2)CC1,15%,·,·,-5%
CCc1c(C)nc2nc(SCc3ccccc3Cl)[nH]n2c1=O,?,·,0%,25µM*
Fc1cc2[nH]c(=S)[nH]c2c(Br)c1N1CCSCC1,11µM*,·,0%,13%
